Data taken from ChEMBL document CHEMBL3433997, “St. Jude Leishmania screening dataset” (2016).

What was measured:
Type in all cases: functional
[1] = biological target: Solute carrier family 2, facilitated glucose transporter member 1 (Homo sapiens) (UniProt P11166); assay: ST_JUDE_LEISH: Cytotoxicity at 2uM final concentration against transgenic Leishmania Mexicana promastigotes LmGLUT1 that are glucose transport deficient and complemented with the human glucose transporter GLUT1. Activity is measured by DNA content using SYBR green in vitro
[2] = biological target: Hexose transporter 1 (Plasmodium falciparum) (UniProt O97467); assay: ST_JUDE_LEISH: Cytotoxicity at 2uM final concentration against transgenic Leishmania Mexicana promastigotes LmPfHT that are glucose transport deficient and complemented with the Plasmodium falciparum hexose transporter. Activity is measured by DNA content using SYBR green in vitro
[3] = biological target: Glucose transporter (Leishmania mexicana) (UniProt O61059); assay: ST_JUDE_LEISH: Cytotoxicity at 2uM final concentration against transgenic Leishmania Mexicana promastigotes LmGT2 that are glucose transport deficient and complemented with the L. Mexicana glucose transporter 2. Activity is measured by DNA content using SYBR green in vitro

Solute carrier family 2, facilitated glucose transporter member 1 (Homo sapiens), sequence (P11166 whole entry): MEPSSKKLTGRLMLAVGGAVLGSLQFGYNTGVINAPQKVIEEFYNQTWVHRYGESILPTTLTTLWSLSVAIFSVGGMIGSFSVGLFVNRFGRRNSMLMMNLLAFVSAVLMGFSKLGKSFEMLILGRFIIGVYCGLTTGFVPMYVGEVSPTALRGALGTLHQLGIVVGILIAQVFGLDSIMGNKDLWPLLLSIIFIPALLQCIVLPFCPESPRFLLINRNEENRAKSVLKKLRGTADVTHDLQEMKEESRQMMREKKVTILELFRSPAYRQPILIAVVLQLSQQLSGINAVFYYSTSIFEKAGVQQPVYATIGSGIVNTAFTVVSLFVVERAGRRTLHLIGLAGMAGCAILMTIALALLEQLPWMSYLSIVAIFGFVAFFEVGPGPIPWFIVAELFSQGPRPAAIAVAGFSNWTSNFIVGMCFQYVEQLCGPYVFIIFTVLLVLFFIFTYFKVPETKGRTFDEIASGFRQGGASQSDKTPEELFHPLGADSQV

SMILES | inhibition [1] [%] | inhibition [2] [%] | inhibition [3] [%]
CCC(CO)NCC(O)Cn1c2ccc(Br)cc2c2cc(Br)ccc21 (centres undefined) | 1.9 | -0.92 | -1.57
COc1ccc(Nc2nc(N/N=C/c3ccc(O)cc3)nc(Nc3ccc([N+](=O)[O-])cc3)n2)cc1 | 1.19 | 2.44 | 0.87
COc1ccc(CN2CCC(CN3CC4(OC3=O)c3ccccc3-c3ccccc34)C2)c(O)c1 (centres undefined) | 10.8 | 9.02 | 11
Cc1cccc2nc(C(=O)Nc3nc(CN4CCC(C)CC4)cs3)cn12 | -0.22 | -1.59 | 1.62
COc1cccc(C(=O)NCCOc2ccccc2)c1Oc1ccccc1 | 5.14 | 5.7 | 5.15
COCCOc1ccc(C(F)(F)F)cc1NC(=O)Cc1c(F)cccc1Cl | 11.3 | 8.21 | 6.01
O=C(/C=C/c1ccc(Cl)c(Cl)c1)NCCCCCN1CCC(NC(=O)Nc2ccc(F)c(F)c2)CC1 | -1.34 | -0.67 | -2.11
CCOc1cc(Cc2cnc(N)nc2N)cc(OC)c1OC | -1.63 | -0.5 | -0.04
C[C@@H](CC1CCCCC1)OC(=O)N(C)[C@@H]1CCN(C#N)C1 | 14.6 | 10.3 | 10.5
Cc1cccc(-c2cccc(CNc3nc(NCCc4ccc(O)cc4)nc(N4CCNCC4)n3)c2)c1 | 2.88 | 3.88 | 2.83
CCOc1cc(CNCCCCCCNCc2cc(OCC)c(OCC)c3ccccc23)c2ccccc2c1OCC | 58.6 | 12.1 | 103
CC(C)(C)c1cc(Cn2ccnc2)cc(C(C)(C)C)c1O | 6.9 | 9.32 | 4.9
CCOC(=O)c1c(C)n(-c2ccc(Cl)cc2)c2ccc(OC(=O)C=Cc3ccccc3)cc12 | 2.75 | 5.54 | 5.18
COc1ccc2ccccc2c1C=NN=c1cc[nH]c2ccc(F)cc12 | 3.72 | 2.24 | 7.98
CCOC(=O)c1cn(CC)c2cc(N3CCCCCC3)c(F)cc2c1=O | 10.3 | 4.48 | 3.87
CC1(C)NC(N)=NC(=N)N1OCCCOc1cc(Cl)ccc1Cl | 13.6 | 13.5 | 13.6
CC(C)Nc1nc(NCCc2c[nH]cn2)nc(NCc2cccc3ccccc23)n1 | -1.11 | -0.07 | -2.34

SMILES | inhibition [1] [%] | inhibition [2] [%] | inhibition [3] [%]
COc1ccc(-c2ccc(NC(=O)c3cccc(F)c3)cc2)cc1CN1CCCN(C)CC1 | 4.26 | 2.56 | -2.3
COc1ccc(CN2CCCN(Cc3cccc(NC(=O)c4ccc(Cl)c(Cl)c4)c3)CC2)cc1 | 2.61 | 4.62 | 0.01
CC(C)(C)OC(=O)[C@H](CC(N)=O)NC(=O)c1ccc(-c2ccc(-c3nc4cc(C(F)(F)F)ccc4[nH]3)s2)cc1 | 5.01 | 3.22 | 1.57
CC(=O)Nc1cccc(Nc2nccc(-c3c(-c4cccc(NC(=O)c5c(F)cccc5F)c4)nn4ncccc34)n2)c1 | 6.99 | 11 | 1.53
Cc1ccc(NC(=O)c2ccc(CN3CCCN(Cc4cccc(C#N)c4)CC3)cc2)cc1F | 4.02 | 2.41 | 2.02
CCc1c(CCNCCCCCCNCCc2ccc(OC)c(OC)c2C)ccc(OC)c1OC | 10.2 | 9.23 | 12.1
COC(=O)c1sc(-c2ccc(Cl)cc2)cc1N(CCCN1CCC(N2CCCCC2)CC1)S(=O)(=O)c1ccc(C)cc1 | 23.5 | 11.2 | 9.1
COc1ccc2ncc(C)c(CCN3CCC(NCc4ccc5c(n4)NC(=O)CS5)CC3)c2c1 | 8.73 | 6.68 | 6.71
CN(C)c1cccc2c1nc(-c1ccco1)n2CCNCc1ccccc1 | -0.08 | 1.58 | -0.13
CCNc1cc(C(=O)N[C@@H](Cc2ccccc2)[C@H](O)CNCCc2cccc3ccccc23)cc(N2CCCC2=O)c1 | -0.63 | -0.02 | -1.96
O=C(NC1CC1)c1ccc(N2CCC(c3ccccc3)CC2)nc1 | 5.99 | 5.01 | 3.25
O=C(/C=C/c1ccc(Cl)c(Cl)c1)NCCCCCN1CCC(CCCNC(=O)Nc2ccc(C(F)(F)F)cc2)CC1 | -1.43 | -2.93 | -1.92
Cc1ccc(NC(=O)c2cccc(CN3CCCN(CC4CCCCC4)CC3)c2)cc1F | -0.17 | 0.26 | 0.75
CCC(CC)CN1C(=O)C(C)(c2ccccc2)N=C1N (centres undefined) | -1.13 | -0.03 | -1.23
O=C(O)c1ccc(-c2c[nH]c3ncc(-c4ccc(Cl)cc4)cc23)cc1 | 0.12 | -0.34 | -0.05
O=C(c1cccc(-c2cccc(-c3nc4ccccc4[nH]3)c2)c1)N1CCCCC1CN1CCC(O)C1 (centres undefined) | 0.33 | 0.78 | 0.03
